{"source": "PubChem BioAssay AID588335", "about": "(The Scripps Research Institute Molecular Screening Center, 2011)", "note": "The whole screen tested about 360,000 compounds, of which about 4,500 (1.2%) were called active. The entries come from a sample that favours actives as a whole. Values without a mark were called inactive. Rule as the data show it: active = inhibition above about 30%; inactive = the rest."}
{"assay": "GDH-TPI coupling enzyme inhibitors, primary screen, artefact control for M. tuberculosis FBA inhibitor project, biochemical, absorbance, full deck (AID 588335);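 also: 0% = DMSO wells and 100% = wells lacking the enzyme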", "conditions": "GDH-TPI coupled enzyme counterscreen, NADH absorbance; at 4.8 µM; hits give high values"}
{"compound": "COc1cccc(-n2c(SCC(=O)NC3CCCCC3)nc3n[nH]c(C)c3c2=N)c1", "inhibition": "0.37%"}
{"compound": "NC(=O)Cn1cc(C(=O)c2ccccc2F)c2ccccc21", "inhibition": "1.25%"}
{"compound": "COCCCn1c(SCc2cccc(OC)c2)nc2cc(OC)c(OC)cc2c1=N", "inhibition": "-0.63%"}
{"compound": "COc1ccc(/C=N/N=C/c2c[nH]c(=O)c(C#N)c2Nc2ccccc2)cc1", "inhibition": "50.2% (active)"}
{"compound": "Cc1ccc(-n2nc3cc(C)c(NC(=O)c4cccnc4)cc3n2)cc1", "inhibition": "15.4%"}
{"compound": "COc1cc(/C=N/NC(=S)Nc2cccnc2)cc(OC)c1O", "inhibition": "31.5% (active)"}
{"compound": "COc1ccccc1/C=C1\\SC(=O)N(CCC(=O)N(C)C2CCS(=O)(=O)C2)C1=O", "note": "(stereo not given)", "inhibition": "26.5%"}
{"compound": "CN(CC(=O)NCCc1ccc(S(N)(=O)=O)cc1)CC(=O)Nc1ccc(Cl)cc1", "inhibition": "2.64%"}
{"compound": "Cc1ccc(Cn2c(NC(=O)c3ccco3)nc3ccccc32)cc1", "inhibition": "37.1% (active)"}
{"compound": "CCN(CC)C(=O)CSc1nc2ccccc2n1CC(=O)N1CCN(c2ccccc2OC)CC1", "inhibition": "-6.21%"}
{"compound": "COc1ccc(/C=C/C(=O)Nc2ccc3c(c2)OCCO3)cc1OC", "inhibition": "33.3% (active)"}
{"compound": "Cn1nccc1/C=N\\NC(=O)c1ccc(Cl)cc1", "inhibition": "-10.2%"}
{"compound": "COc1ccc(C2=NS(=O)(=O)N(C)C(C(=O)N(C)Cc3ccccc3)=C2)cc1", "inhibition": "34% (active)"}
{"compound": "CC1(Oc2ccc(Cl)cc2)CCN(Cc2csc3ccccc23)C1", "note": "(stereo not given)", "inhibition": "-8.04%"}
{"compound": "O=C(CN1C(=O)/C(=C/c2ccccc2F)Sc2ccccc21)NCc1cccnc1", "inhibition": "12.4%"}
{"compound": "CC(=CCOc1ccc2ccc(=O)oc2c1)C1=CC(=O)C(C)(C)O1", "inhibition": "32.7% (active)"}
{"compound": "CCN(CC)CCNc1nc(-c2ccc(OC(F)F)cc2)c(C)s1", "inhibition": "2.11%"}
{"compound": "CCc1nn(CCCC(=O)Nc2ccc(C)cc2C)c(=O)c2cc3occc3n12", "inhibition": "5.68%"}
{"compound": "CCCCC(=O)N(C)c1c(CC)nc2c(OCc3ccc(S(C)(=O)=O)cc3)cccn12", "inhibition": "8.04%"}
{"compound": "CC(C(=O)N(C)CC(=O)Nc1ccccc1C(F)(F)F)N1C(=O)c2ccccc2C1=O", "note": "(stereo not given)", "inhibition": "-1.08%"}
{"compound": "COc1cc(/C=N/Nc2nn3cnnc3c3ccccc23)cc(OC)c1OC", "inhibition": "43.1% (active)"}
{"compound": "O=C(CCc1ccc(S(=O)(=O)N2CCOCC2)cc1)OCC(=O)c1ccc(Br)cc1", "inhibition": "-6.33%"}
{"compound": "CC1CCN(C(=O)Cn2cc(C(=O)c3ccco3)c3ccccc32)CC1", "inhibition": "21.1%"}
{"compound": "CC(C)Cc1nc(Cl)c(C#N)c2c1CCC2", "inhibition": "-7.66%"}
{"compound": "O=S(=O)(Nc1ccccc1)c1ccc(NS(=O)(=O)c2cccs2)cc1", "inhibition": "14.9%"}
{"compound": "CC(=O)N1CCOc2ccc(S(=O)(=O)N3CCN(c4cccc(C(F)(F)F)c4)CC3)cc21", "inhibition": "6.9%"}
{"compound": "CCOC(=O)N1CCN(C(=O)c2ccc3nc4cc(Cl)ccc4c(=O)n3c2)CC1", "inhibition": "-6.67%"}
{"compound": "O=C(O)/C=C\\C(=O)Nc1ccc(OCc2ccccc2)cc1", "inhibition": "5.18%"}
{"compound": "COc1ccc(NC(=O)CCCOc2ccc(C(C)=O)cc2)cc1S(=O)(=O)N1CCCCC1", "inhibition": "7.56%"}
{"compound": "Cc1ccc(NN=Nc2nc3c([nH]2)c(=O)n(C)c(=O)n3C)cc1", "inhibition": "2.21%"}
{"compound": "Cn1ccc(=Nc2ccc(NC(=O)c3ccc(N=c4ccn(C)c5ccc([N+](=O)[O-])cc45)cc3)cc2)cc1", "inhibition": "13.7%"}
{"compound": "Oc1cccc(CCc2ccccn2)c1", "inhibition": "7.36%"}
{"compound": "COc1ccc(OC)c(/C=C/C(=O)c2ccc3c(c2)OCO3)c1", "inhibition": "7.32%"}
{"compound": "COc1ccc(NC(=O)N(C)C[C@H]2Oc3ncc(C#C[C@@H](C)O)cc3C(=O)N([C@H](C)CO)C[C@H]2C)cc1", "inhibition": "1.42%"}
{"compound": "Cc1ccc(Cc2nnc(SCC(=O)Nc3ccc(C)cc3C)[nH]c2=O)cc1", "inhibition": "4.83%"}
{"compound": "CCOC(=O)c1c(CC(C)C)csc1/N=C/C1=C(O)CCCC1=O", "inhibition": "-3.83%"}
{"compound": "O=C(Nc1ccccc1F)c1cc(S(=O)(=O)N2CCCCC2)cs1", "inhibition": "-3.77%"}
{"compound": "CC(=O)n1cc([C@@H]2C=C(C(=O)N3CCN(Cc4ccc5c(c4)OCO5)CC3)O[C@H](OCc3ccc(CO)cc3)C2)c2ccccc21", "inhibition": "-1.76%"}
{"compound": "CCCN(C(=O)CSc1nnc(N)s1)c1c(N)n(Cc2ccccc2)c(=O)[nH]c1=O", "inhibition": "2.63%"}
{"compound": "CCC(CC)C(=O)Nc1cccc(C(=O)N2CCCC2)c1", "inhibition": "2.12%"}
{"compound": "O=C(CN1CCCCCC1)Nc1c(Cl)cc(Cl)cc1Cl", "inhibition": "3.42%"}
{"compound": "COc1cc(/C=N\\Nc2nc(-c3cccs3)c(NC(C)=O)s2)ccc1O", "inhibition": "34.8% (active)"}
{"compound": "COC(=O)c1cc(C(=O)CSc2nc(C)cc(C)n2)ccc1O", "inhibition": "31.6% (active)"}
{"compound": "COc1ccc(C=C2CCC3C(CCCC34OCCO4)C2=O)cc1", "note": "(stereo not given)", "inhibition": "25.5%"}
{"compound": "CC/C(=N\\NC(=O)c1ccccc1O)c1c(O)n(Cc2ccccc2)c(=O)[nH]c1=O", "inhibition": "57% (active)"}
{"compound": "Cc1ccc(S(=O)(=O)N2CCOCC2)cc1C(=O)OC1CCCCC1=O", "note": "(stereo not given)", "inhibition": "-12.1%"}
{"compound": "CCOC(=O)C1CCN(S(=O)(=O)c2ccc3c(c2)N(C)C(=O)CC(=O)N3C)CC1", "inhibition": "6.72%"}
{"compound": "O=C(NCc1ccccc1Cl)C1CCC(CNc2c(N3CCCCC3)c(=O)c2=O)CC1", "note": "(stereo not given)", "inhibition": "4.69%"}
{"compound": "COCCN(C(=O)c1ccccc1F)c1c(N)n(Cc2ccccc2)c(=O)[nH]c1=O", "inhibition": "-6.6%"}
{"compound": "Cc1cc(N2CCN(c3ccc(F)cc3)CC2)n2ncnc2n1", "inhibition": "-5.36%"}
{"compound": "CCn1c(SCC(=O)Nc2ccc(Br)cc2)nc2sc3c(c2c1=O)CCN(C)C3", "inhibition": "6.95%"}
{"compound": "COc1cc2cc(C(=O)N/N=C/c3cccc(OC)c3OC)[nH]c2cc1OC", "inhibition": "53.6% (active)"}
{"compound": "CCOc1cc(/C=N/NC(=O)c2cccc(S(=O)(=O)N3CCOCC3)c2)ccc1OCC(=O)N(C)C", "inhibition": "26.9%"}
{"compound": "COc1ccc(C2NCCCC2c2ccccc2)cc1", "note": "(stereo not given)", "inhibition": "-3.45%"}
{"compound": "CN(C(=O)CC(NC(=O)c1ccccc1)(c1ccccc1)c1ccccc1)c1ccccc1", "inhibition": "-10.6%"}
{"compound": "NC(=S)c1ccc(C(N)=S)o1", "inhibition": "33.3% (active)"}
{"compound": "CCOc1ccc(-n2c(SCC(=O)OC)nc3sc4c(c3c2=O)CCN(C)C4)cc1", "inhibition": "22.9%"}
{"compound": "O=C(COC(=O)c1ccc(N2CCCC2=O)cc1)c1ccc(OC(F)F)cc1", "inhibition": "2.55%"}
{"compound": "COC(=O)c1cc(NC(=O)CC2C(=O)NCCN2C(=O)c2ccc(F)cc2)cc(C(=O)OC)c1", "note": "(stereo not given)", "inhibition": "3.86%"}
{"compound": "O=C(C1CCCO1)N1CCC(c2nc3ccccc3[nH]2)CC1", "note": "(stereo not given)", "inhibition": "-7.92%"}
{"compound": "COc1ccc(CN(C)C(=O)c2cc(-c3ccc(C)cc3C)nc3ccccc23)c(OC)c1OC", "inhibition": "0%"}
{"compound": "Cc1ccccc1-n1c(C)cc(/C=N/NC(=O)c2ccc(CN3CCOCC3)cc2)c1C", "inhibition": "18.1%"}
{"compound": "CCOC(=O)c1c(N)sc2c1CCCC2=O", "inhibition": "36% (active)"}
{"compound": "Cc1cc([N+](=O)[O-])c(-c2ccc(/C=N/n3cnnc3)o2)cc1Cl", "inhibition": "34.8% (active)"}
{"compound": "CCCCc1ccc(S(N)(=O)=O)cc1", "inhibition": "1.6%"}
{"compound": "COc1ccc(S(=O)(=O)N(C)CC(=O)Nc2ccc3c(c2)OCCO3)cc1OC", "inhibition": "5.05%"}
{"compound": "CC(=O)C1=C(O)C(=O)N(c2ccc(S(N)(=O)=O)cc2)C1c1ccccc1F", "note": "(stereo not given)", "inhibition": "32.2% (active)"}
{"compound": "Cc1c(NC(=O)C(C)OC(=O)c2c3c(nc4ccccc24)CCC(C)C3)c(=O)n(-c2ccccc2)n1C", "note": "(stereo not given)", "inhibition": "3.38%"}
{"compound": "CCCOc1ccc2c3c(c(=O)oc2c1OCCC)CCC3", "inhibition": "13.5%"}
{"compound": "COc1ccc(/C=C(/NC(=O)c2ccccc2)C(=O)Nc2cccc(C(=O)O)c2)cc1", "inhibition": "29.7%"}
{"compound": "COc1cccc(C2/C(=C(/O)c3ccc(F)cc3)C(=O)C(=O)N2CCN(C)C)c1", "note": "(stereo not given)", "inhibition": "10.2%"}
{"compound": "O=C(Cc1ccccc1)Nc1ccc(NC(=O)c2cccnc2)cc1", "inhibition": "-3.47%"}
{"compound": "Cc1cccc(C)c1NC(=O)CNC(=O)c1ccc2c(c1)OCCO2", "inhibition": "-1.08%"}
{"compound": "CCOc1cc(/C=C2\\SC(N3CCCC(C)C3)=NC2=O)ccc1O", "note": "(stereo not given)", "inhibition": "14.5%"}
{"compound": "CSc1nc2nc3c(c(=O)n2[nH]1)CCC3", "inhibition": "5.66%"}
{"compound": "CSc1ccc(/C=N/NC(=O)c2cccc(Cl)c2)cc1", "inhibition": "31.8% (active)"}
{"compound": "Cc1ccc2nc(Nc3ncc4c(n3)CC(C)(C)CC4=O)nc(C)c2c1", "inhibition": "1.22%"}
{"compound": "CCn1c(Cc2ccc(OC)cc2)nnc1SCC(=O)Nc1ccc(N2CCOCC2)cc1", "inhibition": "-0.78%"}
{"compound": "O=C(N/N=C/c1cc([N+](=O)[O-])ccc1O)/C(=C\\c1cccs1)NC(=O)c1ccccc1", "inhibition": "15.7%"}
{"compound": "O=C(COc1ccc2ccc(=O)oc2c1)NCC(O)c1ccccc1", "note": "(stereo not given)", "inhibition": "7.87%"}
{"compound": "Brc1ccc(CN2CC[C@H]3C=CCc4cccc(c43)C2)cc1", "inhibition": "6.9%"}
{"compound": "O=S(=O)(Cc1nnnn1-c1ccccc1)c1ccccc1", "inhibition": "-3.16%"}
{"compound": "Cc1nc2ccccc2c(C)c1C(=O)c1ccc(F)cc1", "inhibition": "-2.59%"}
{"compound": "O=c1[nH]c2c(c(=O)n1-c1ccccc1)CCO2", "inhibition": "6.88%"}
{"compound": "O=C(CNC(=O)c1cccnc1)N/N=C/c1cc(Br)c(O)c(Br)c1", "inhibition": "42% (active)"}
{"compound": "CN(C)c1ccc(-c2nnc(-c3cccnc3)o2)cc1", "inhibition": "30%"}
{"compound": "COc1ccc2c3c(c(=O)oc2c1OCC(=O)C(C)(C)C)CCCC3", "inhibition": "-0.64%"}
{"compound": "NC(=O)CN1CCCC1c1ccc2c(c1)OCCO2", "note": "(stereo not given)", "inhibition": "-7.41%"}
{"compound": "CCC1CCCCN1CCCNC(=O)c1cc2c(Cl)nc3ccccc3c2s1", "note": "(stereo not given)", "inhibition": "0.39%"}
{"compound": "COc1ccccc1/C=C/C1=NC(=C\\N(C)C)/C(=O)O1", "inhibition": "32.5% (active)"}
{"compound": "Cc1ccc(C(=O)N/C(=C\\c2cn(S(=O)(=O)N(C)C)c3ccccc23)C(=O)N2CCCC2)cc1", "inhibition": "-3.45%"}
{"compound": "Cc1ccc(C(=O)N[C@H](C(=O)N2CCN(c3ncccn3)CC2)C(C)C)cc1", "inhibition": "4.42%"}
{"compound": "CC1(C(=O)NS(=O)(=O)c2cccc(F)c2)CCN1C(=O)Cc1ccc(Cl)cc1Cl", "note": "(stereo not given)", "inhibition": "1.79%"}
{"compound": "Clc1cccc(-c2nc3nc4ccccc4nc3n2Cc2ccco2)c1", "inhibition": "33.2% (active)"}
{"compound": "CCc1ccc(NC2Nc3cc(C)nn3S2)cc1", "note": "(stereo not given)", "inhibition": "3.7%"}
